SARS PLP yeast = qHTS of Yeast-based Assay for SARS-CoV PLP | S. cerevisiae expressing SARS-CoV PLpro, growth rescue | Potency, µM (series often up to 32.9 µM), without a hit: at the highest dose activity, positive = growth rescue, most hits filed as activators | 0.19% of 330,000 active | AID 485353, 2010; calls by dose curve; further: 0% is about no effect; nearly all actives have a fitted effect of over 55% in size
Pf growth 48h = Primary qHTS for delayed death inhibitors of the malarial parasite plastid, 48 hour incubation; 5.9% of 310,000 active; Potency, µM (doses to about 28.7 µM), for the others: at the highest dose activity change, negative = inhibition, usual class: inhibitors; P. falciparum luciferase growth in erythrocytes, 48 h; further: on the % scale 0 is the no-effect control and ±100 the full control effect
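Luciferase-expressing parasites in RBCs, 2% Hct / 0.1% parasitemia final; RPMI 1640 + 0.5% Albumax; 37 C, 5% CO2, one generation; luminescence read-out, lower signal = inhibition.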
AMA1 RON2 block = qHTS for Inhibitors of AMA1-RON; Towards Development of Antimalarial Drug Lead: Primary Screen. Plasmodium falciparum AMA1 (3D7) - RON2 peptide interaction. AlphaScreen AMA1-biotinylated RON2 peptide binding. Potency, µM (series often up to 58.2 µM), inactives show at the top dose activity change, negative = inhibition, hits mostly inhibitors. 0.2% of 360,000 active. AID 720542, 2013;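 further: 0% = vehicle wells and -100% = peptide control; nearly all actives have a fitted effect of over 45% in size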
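AMA1 (3D7) with his tag at 25 nM final met compounds first, then biotinylated RON2 peptide at 25 nM; detection used donor plus acceptor beads, 10 µg/mL apiece, read by AlphaScreen after 30 min at room temperature.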
Pf growth 96h = Primary qHTS for delayed death inhibitors of the malarial parasite plastid, 96 hour incubation; Potency, µM (top dose mostly 28.7 µM), for inactives: top-dose activity change, negative = inhibition, actives largely listed as inhibitors; 6.9% of 320,000 active; P. falciparum luciferase reporter growth, 96 h; further: on the % scale 0 is the no-effect control and ±100 the full control effect
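Infected RBCs, 2% Hct / 0.05% parasitemia final; luciferase-reporter P. falciparum; cpd 96 h, 37 C, 5% CO2; luciferase detection reagent; luminescence.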
Numbers without * were called inactive; [ ] = remark or other dose. The list is not random: actives were taken first. Their share in the collection is about 9.4%. Unless noted, the call rests on the fitted dose curve; in most records, active means well fitted curve in the direction sought with a large enough effect; inconclusive means small, poorly fitted or top-dose-only effect, or another doubt; inactive means no such curve, though single readings can be large; an effect the other way counts as inactive or inconclusive. Potency means the concentration at half of the fitted maximal effect.

What do the screens show for `CCOC(=O)C1(CCCc2ccccc2)CCN(CCCn2cccn2)CC1`?
SARS PLP yeast: 0%; Pf growth 48h: inconclusive; AMA1 RON2 block: -1%; Pf growth 96h: 10µM*

What do the screens show for `Fc1ccccc1-c1nc(-c2ccncc2)no1`?
SARS PLP yeast: -1%; Pf growth 48h: 172%; AMA1 RON2 block: -1%; Pf growth 96h: -23%

What do the screens show for `CC(=O)NCCC(=O)Nc1ncc(S(=O)(=O)c2ccc([N+](=O)[O-])cc2)s1`?
SARS PLP yeast: 3%; Pf growth 48h: inconclusive; AMA1 RON2 block: 0%; Pf growth 96h: inconclusive

What do the screens show for `COc1ccccc1Nc1nc(N)nc(CSC(=S)N2CC(C)CC(C)C2)n1` (centres undefined)?
SARS PLP yeast: 65%; Pf growth 48h: inconclusive; AMA1 RON2 block: 9%[2.32 µM]; Pf growth 96h: 10µM*

Results for CCOC(=O)C1=C(O)/C(=C/c2ccc(-c3ccccc3C(=O)O)o2)SC1=Nc1ccc(OC)cc1 ?
SARS PLP yeast: 4%; Pf growth 48h: -21%; AMA1 RON2 block: -15%; Pf growth 96h: 1%

Results for Cc1ccc(Cn2ccc(NC(=O)c3cc(-c4ccc(Cl)cc4)on3)n2)cc1 ?
SARS PLP yeast: -1%; Pf growth 48h: 69%; AMA1 RON2 block: 4%; Pf growth 96h: 14%

How did Cc1cc(C(=O)C(C)Sc2cccc[n+]2[O-])c(C)n1-c1ccc(Cl)cc1 (centres undefined) do in these assays?
SARS PLP yeast: 3%; Pf growth 48h: -5%; AMA1 RON2 block: -14%; Pf growth 96h: 12µM*

How did COc1cccc(N(C(=O)Cn2nnc3ccccc32)C(C(=O)NCc2ccco2)c2cccnc2)c1 (centres undefined) do in these assays?
SARS PLP yeast: -4%; Pf growth 48h: 8.3µM*; AMA1 RON2 block: -1%

What do the screens show for `Cc1sc2ncnc(Sc3nnc4sc5ccccc5n34)c2c1C`?
SARS PLP yeast: -5%; Pf growth 48h: 2.9µM*; Pf growth 96h: inconclusive

Results for CC(OC(=O)c1ccc(Cl)c([N+](=O)[O-])c1)C(=O)N1CCN(Cc2ccccc2)CC1 (centres undefined) ?
SARS PLP yeast: 1%; Pf growth 48h: 12µM*; AMA1 RON2 block: -3%; Pf growth 96h: inconclusive

Results for COc1ccc(C(=O)NC2CC(C)(C)Cc3c2cnn3-c2ccccc2)cc1OC (centres undefined) ?
SARS PLP yeast: -1%; Pf growth 48h: -11%; AMA1 RON2 block: -1%; Pf growth 96h: inconclusive

What do the screens show for `N#CCC(=O)Nc1nc(-c2ccc3c(c2)OCCO3)cs1`?
SARS PLP yeast: 0%; Pf growth 48h: 23%; AMA1 RON2 block: 18%; Pf growth 96h: 10µM*

Results for CCN(CC)CCNC(=O)CNC(=S)N(CCCN1CCOCC1)Cc1cccs1 ?
SARS PLP yeast: 0%; Pf growth 48h: 0%; AMA1 RON2 block: 2%; Pf growth 96h: 1.7µM*

Results for O=c1cc(N2CCN(Cc3ccccc3)CC2)[nH]c(=O)n1Cc1ccc(F)cc1 ?
SARS PLP yeast: -5%; Pf growth 48h: 7%; AMA1 RON2 block: 7%; Pf growth 96h: 3.7µM*

What do the screens show for `COc1ccc(/C=C2/N=C(SCC(=O)Nc3cc(C)on3)N(c3ccccc3)C2=O)cc1`?
SARS PLP yeast: 15%; Pf growth 48h: 30%; AMA1 RON2 block: 12%; Pf growth 96h: 29%

How did NC(=O)c1ccc(NC(=O)CCCNC(=O)c2ccc(Cl)cc2)cc1 do in these assays?
SARS PLP yeast: 1%; AMA1 RON2 block: 9%; Pf growth 96h: -10%

What do the screens show for `COc1cccc(C2c3[nH]c4ccccc4c3CCN2Cc2cccn2-c2ncccn2)c1` (centres undefined)?
SARS PLP yeast: 0%; Pf growth 48h: inconclusive; AMA1 RON2 block: -26%; Pf growth 96h: 5.2µM*

What do the screens show for `Cc1ccc(OCC(=O)NC2CC(C)(C)NC(C)(C)C2)cc1C`?
SARS PLP yeast: 0%; Pf growth 48h: 11%; AMA1 RON2 block: -5%; Pf growth 96h: 9%

Results for COCCN(C(=O)CNC(=O)c1ccco1)C(C(=O)NC1CCCC1)c1ccccc1F (centres undefined) ?
SARS PLP yeast: 0%; Pf growth 48h: 24%; AMA1 RON2 block: 11%; Pf growth 96h: 11%

Results for CCOC(=O)C1CCCN(S(=O)(=O)c2ccc3ccccc3c2)C1 (centres undefined) ?
SARS PLP yeast: 24%; Pf growth 48h: 102%; AMA1 RON2 block: 42%; Pf growth 96h: -6%

How did O=C(NC1=C(Nc2ccc(F)cc2)C(=O)c2ccccc2C1=O)c1ccc(Cl)cc1 do in these assays?
SARS PLP yeast: -41%; Pf growth 48h: 0.52µM*; AMA1 RON2 block: -10%; Pf growth 96h: 0.37µM*

What do the screens show for `COc1ccccc1C(=O)NCCC(=O)N1CC=C(c2ccccc2)CC1`?
SARS PLP yeast: 0%; Pf growth 48h: 12µM*; AMA1 RON2 block: 0%; Pf growth 96h: inconclusive

Results for COc1ccc(CC(=O)O/N=C(\N)c2ccccn2)cc1 ?
SARS PLP yeast: 0%; Pf growth 48h: 131%; AMA1 RON2 block: 61%; Pf growth 96h: 0%

How did CC(C)c1ccc(CSc2ccc(S(=O)(=O)N3CCOCC3)cn2)cc1 do in these assays?
SARS PLP yeast: -3%; Pf growth 48h: inconclusive; AMA1 RON2 block: -6%; Pf growth 96h: inconclusive

What do the screens show for `Brc1ccc(C=Nc2ccc(Nc3ccccc3)cc2)s1`?
SARS PLP yeast: -11%; Pf growth 48h: inconclusive; AMA1 RON2 block: -18%; Pf growth 96h: 13µM*

Results for COc1cc(OC)c(C2=NOC(C(=O)Nc3c(C)nn(CC(=O)N4CCCC4)c3C)C2)cc1Cl (centres undefined) ?
SARS PLP yeast: 3%; Pf growth 48h: -7%; AMA1 RON2 block: 14%; Pf growth 96h: 5.9µM*

What do the screens show for `CC(=O)Nc1ccc(C(=O)OCc2ccc(Br)cc2)cc1`?
SARS PLP yeast: -69%; Pf growth 48h: inconclusive; AMA1 RON2 block: -2%; Pf growth 96h: -6%

Results for CCN(CC)CCNc1ncnc2c1sc1nc(N3CCCC3)c3c(c12)CC(C)(C)OC3 ?
SARS PLP yeast: -1%; Pf growth 48h: 10µM*; AMA1 RON2 block: -13%; Pf growth 96h: 5%

Results for CCCCn1c(=O)n(CC(=O)Nc2ccc(C)c(Cl)c2)c(=O)c2c1ncn2Cc1ccco1 ?
SARS PLP yeast: -5%; Pf growth 48h: 12µM*; AMA1 RON2 block: 0%; Pf growth 96h: 4.7µM*

How did Cc1ccc(-c2nnc(N3CCOCC3)c3ccccc23)cc1S(=O)(=O)NCC1CCCO1 (centres undefined) do in these assays?
SARS PLP yeast: 2%; Pf growth 48h: 8.3µM*; AMA1 RON2 block: -5%; Pf growth 96h: -22%

How did CN(CCNC(=O)c1c[nH]c2c1ccc1ccccc12)CCNC(=O)c1c[nH]c2c1ccc1ccccc12 do in these assays?
AMA1 RON2 block: -20%

How did O=C(NC1CCN(Cc2ccccc2)CC1)c1c(Cl)cccc1Cl do in these assays?
SARS PLP yeast: -1%; Pf growth 48h: 1%; AMA1 RON2 block: -1%; Pf growth 96h: 2%

What do the screens show for `CCC(C)Nc1nc(CN2CCOCC2)nc2sc3c(c12)CCC3` (centres undefined)?
SARS PLP yeast: 9%; AMA1 RON2 block: 47%; Pf growth 96h: 9.3µM*

High-throughput results: PubChem BioAssay, National Center for Advancing Translational Sciences (NCATS)
